# Measurements as given in PubChem BioAssay (EPA / NIEHS).
# Several values for one entry are separate records, joined by “and”; a condition that tells them apart may be missing. Equal entries are not always repeated. The source holds several records for some structures; these can differ, active in one and inactive in another. Activity calls are given as the source filed them. Rule for the calls: active = hit-call score of the fitted dose curve at least 0.9, where 1 is the maximum; inactive = score below 0.9.
# Experiments:
# Details in all cases: primary human HUVEC with PBMC; actives raise or lower the signal
# [1] = read-out: Monocyte Chemoattractant Protein-1 (MCP1), CCL2 (gene 6347); experiment: BSK_LPS_MCP1: BioMAP Diversity Plus: LPS Assay for Monocyte Chemoattractant Protein-1 (MCP1) Biomarker Activity (AID 2283081);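 for AC50: secreted MCP-1 protein quantified by ELISA in culture supernatant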
# In short: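 HUVEC plus PBMC co-culture (human primary cells, LPS system) exposed to test chemical for 24 h; MCP-1 measured by ELISA. Bidirectional curve fitting against DMSO baseline; parallel SRB total-protein staining flags overt cytotoxicity.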
# [2] = BSK_LPS_PGE2: BioMAP Diversity Plus: LPS Assay for Prostaglandin E2 (PGE2) Biomarker Activity (AID 2283082);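 for AC50: secreted prostaglandin E2 measured by ELISA in LPS-stimulated co-culture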
# In short: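 Endpoint derived from bidirectional curve fitting versus DMSO of ELISA-measured PGE2 in LPS-stimulated human primary vascular co-culture (HUVEC with PBMC) harvested at 24 h.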
# [3] = read-out: Tissue Factor, F3 (gene 2152); experiment: BSK_LPS_TissueFactor: BioMAP Diversity Plus: LPS Assay for Tissue Factor Biomarker Activity (AID 2283084)
# In short: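 Human umbilical vein endothelial cells co-cultured with peripheral blood mononuclear cells were dosed and stimulated with LPS. Cell-surface CD142 was quantified by ELISA at 24 h. Activity was fitted bidirectionally against DMSO baseline.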
# [4] = read-out: Tumor necrosis factor (Homo sapiens) (UniProt P01375); experiment: BSK_LPS_TNFa: BioMAP Diversity Plus: LPS Assay for Tumour Necrosis Factor alpha (TNFa) Biomarker Activity (AID 2283085)
# In short: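 Primary human vascular co-culture of HUVEC and PBMC; TNFa ELISA 24 h after treatment, analysed as increase or decrease relative to DMSO control.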
# [5] = read-out: Vascular cell adhesion molecule 1 (VCAM1), VCAM1 (gene 7412); experiment: BSK_LPS_VCAM1: BioMAP Diversity Plus: LPS Assay for Vascular cell adhesion molecule 1 (VCAM1) Biomarker Activity (AID 2283086)
# In short: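 Primary human vascular co-culture (umbilical vein endothelium plus PBMC) stimulated with LPS received chemical; 24 h later VCAM-1 was read by ELISA. Overt cytotoxicity was assessed by sulforhodamine B staining of parallel cultures at the same time point.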
# CD38, CD38 (gene 952) = experiment: BSK_SAg_CD38: BioMAP Diversity Plus: SAg Assay for CD38 Biomarker Activity (AID 2283087)
# In short: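 Fluorescence ELISA of cell-surface CD38 served as the read-out, with either increase or decrease fitted against DMSO controls. Cells were a human umbilical vein endothelium plus PBMC co-culture under SEB/TSST-1 stimulation, measured 24 h after dosing.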
# CD40, CD40 (gene 958) = experiment: BSK_SAg_CD40: BioMAP Diversity Plus: SAg Assay for CD40 Biomarker Activity (AID 2283088)
# In short: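 Human umbilical vein endothelial cells co-cultured with PBMC; CD40 levels measured by ELISA with fluorescence read-out 24 h after chemical dosing. Gain or loss of signal fitted bidirectionally against DMSO baseline.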
# CD69, CD69 (gene 969) = experiment: BSK_SAg_CD69: BioMAP Diversity Plus: SAg Assay for CD69 Biomarker Activity (AID 2283089);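 for AC50: cell surface CD69 protein quantified by ELISA with fluorescence detection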
# In short: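 HUVEC co-cultured with PBMC were dosed with chemical, and CD69 was measured by ELISA with fluorescence read-out 24 h later. Bidirectional curve fitting used DMSO as negative control and activity baseline.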
# [6] = read-out: Monocyte Chemoattractant Protein-1 (MCP1), CCL2 (gene 6347); experiment: BSK_SAg_MCP1: BioMAP Diversity Plus: SAg Assay for Monocyte Chemoattractant Protein-1 (MCP1) Biomarker Activity (AID 2283090)
# In short: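 MCP-1 levels in the endothelial–PBMC SAg co-culture were quantified by ELISA at 24 h post-dosing; both increases and decreases versus DMSO scored. Cytotoxicity monitored by SRB total protein in parallel cultures.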
# [7] = read-out: Macrophage colony-stimulating factor (MCSF), CSF1 (gene 1435); experiment: BSK_LPS_MCSF: BioMAP Diversity Plus: LPS Assay for Macrophage colony-stimulating factor (MCSF) Biomarker Activity (AID 2283083)
# In short: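 Human umbilical vein endothelial cells co-cultured with peripheral blood mononuclear cells were exposed to compound for 24 h. M-CSF levels were measured by ELISA, and bidirectional curve fitting used DMSO as the negative control and baseline.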
# Chain of Tumor necrosis factor (Homo sapiens) (P01375 whole entry, looked up): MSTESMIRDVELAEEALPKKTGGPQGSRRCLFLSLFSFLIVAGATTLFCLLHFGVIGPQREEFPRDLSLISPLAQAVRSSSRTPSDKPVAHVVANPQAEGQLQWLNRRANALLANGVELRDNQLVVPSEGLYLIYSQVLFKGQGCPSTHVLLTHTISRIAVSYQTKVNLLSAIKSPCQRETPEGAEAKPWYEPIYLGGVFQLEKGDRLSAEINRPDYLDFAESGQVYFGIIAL
SMILES,outcome [1],AC50 [2],AC50 [3],outcome [3],outcome [4],AC50 [5],outcome [5],"outcome (CD38, CD38 (gene 952))","outcome (CD40, CD40 (gene 958))","outcome (CD69, CD69 (gene 969))",outcome [6],outcome [7],AC50 [4],outcome [2],AC50 [7],"AC50 (CD38, CD38 (gene 952))","AC50 (CD40, CD40 (gene 958))","AC50 (CD69, CD69 (gene 969))",AC50 [6],AC50 [1]
COc1cc(-c2ccc(N)c(OC)c2)ccc1N,inactive,3.63 µM (active) and 9 µM (active),19.2 µM (active),inactive,inactive,23.9 µM (active),inactive,inactive,inactive,inactive,inactive,–,–,–,–,–,–,–,–,–
ClC1(Cl)C2(Cl)C3(Cl)C4(Cl)C(Cl)(Cl)C5(Cl)C3(Cl)C1(Cl)C5(Cl)C24Cl (stereo unspecified),inactive,148 nM (active),–,inactive,–,–,inactive,inactive,inactive,inactive,inactive,inactive,0.149 µM (active),–,–,–,–,–,–,–
Oc1c(I)cc(I)cc1I,inactive,–,–,inactive,inactive,14.3 µM (active),–,–,–,–,–,–,–,inactive,31.1 µM (active),25.4 µM (active),25.3 µM (active),29.4 µM (active),32.3 µM (active),–
CC(C)(c1ccccc1)c1ccc(O)c(C(C)(C)c2ccccc2)c1,–,–,12.6 µM (active),–,–,12.9 µM (active),–,–,–,–,–,–,12.3 µM (active),inactive,9.66 µM (active),10.5 µM (active),–,11.9 µM (active),9.77 µM (active),10.1 µM (active)
CC(=O)OC(c1ccccc1)C(Cl)(Cl)Cl (stereo unspecified),inactive,–,–,inactive,inactive,–,inactive,inactive,inactive,inactive,inactive,inactive,–,inactive,–,–,–,14.2 µM (active),–,–
Nc1ncc([N+](=O)[O-])s1,inactive,–,–,inactive,inactive,–,inactive,inactive,inactive,inactive,inactive,inactive,–,inactive,–,–,–,–,–,–
CC(=O)[O][Hg][c]1ccccc1,–,149 nM (active),1.99 µM (active),–,–,2.4 µM (active),–,–,–,–,–,–,1.62 µM (active),–,0.989 µM (active),0.56 µM (active),1.46 µM (active),1.39 µM (active),1.04 µM (active),1.7 µM (active)
CC(C)(C)c1cc(O)ccc1O,–,5940 nM (active),20 µM (active),–,–,8.15 µM (active),–,–,–,–,–,–,9.38 µM (active),–,12.1 µM (active),8.22 µM (active),8.26 µM (active),5.54 µM (active),8.93 µM (active),13 µM (active)
C=CC(=O)OCCCCCC(C)C,inactive,–,–,inactive,inactive,–,inactive,inactive,inactive,inactive,inactive,inactive,–,inactive,–,–,–,–,–,–
CCOP(=S)(OCC)SCCS(=O)(=O)CC,inactive,–,–,inactive,inactive,–,inactive,inactive,inactive,inactive,inactive,inactive,–,inactive,–,–,–,–,–,–
ClC(Cl)=C(Cl)C(Cl)=C(Cl)Cl,inactive,–,33.2 µM (active),–,–,31.4 µM (active),–,inactive,inactive,inactive,inactive,–,30.9 µM (active),inactive,32.1 µM (active),–,–,–,–,–
CC1(C)Cc2cccc(O)c2O1,inactive,4310 nM (active),–,inactive,inactive,–,inactive,inactive,inactive,inactive,inactive,inactive,–,–,–,–,–,–,–,–
C[C@]12CCC(=O)C[C@@H]1CC[C@@H]1[C@@H]2CC[C@]2(C)[C@@H](O)CC[C@@H]12,–,–,–,inactive,inactive,29 µM (active),–,inactive,inactive,inactive,–,–,–,inactive,19 µM (active),–,–,–,28.2 µM (active),26 µM (active)
O=C(O)C(F)(F)C(F)(F)C(F)(F)C(F)(F)C(F)(F)C(F)(F)F,inactive,–,–,inactive,inactive,–,inactive,inactive,inactive,inactive,inactive,inactive,–,inactive,–,–,–,–,–,–
O=S(=O)(c1ccc(Cl)cc1)c1ccc(Cl)cc1,inactive,–,–,inactive,inactive,–,inactive,inactive,inactive,inactive,inactive,inactive,–,inactive,–,–,–,–,–,–
OCc1ccco1,inactive,–,–,inactive,inactive,–,inactive,inactive,inactive,inactive,inactive,inactive,–,inactive,–,–,–,–,–,–
